Experimental data taken from PubChem BioAssay (NCI).
About 79,000 compounds went through this panel and 15% of them were active in at least one assay; those are over-represented in the sample as a whole. Rule as the data show it: active = growth inhibition above about 70%; inactive = the rest.

Experiments:
[1] = NCI Yeast Anticancer Drug Screen. Data for the rad50 strain (AID 155);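 also: 0% = growth of vehicle-only cultures of the same strain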; details: S. cerevisiae rad50 strain growth inhibition, active compounds read high; at 50.0 µM unless noted
How it was run: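 Yeast carrying a defined DNA repair defect were exposed to test compounds, and growth was compared with vehicle-treated controls to give percent inhibition.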

[2] = NCI Yeast Anticancer Drug Screen. Data for the mec2-1 strain (AID 157); details: S. cerevisiae mec2-1 strain, active compounds read high; at 50.0 µM unless noted
How it was run: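 Strain: mec2-1 (DNA repair/cell cycle alteration). Compound exposure, then growth measured; inhibition expressed relative to vehicle.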

[3] = NCI Yeast Anticancer Drug Screen. Data for the sgs1 mgt1 strain (AID 161);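 also: 0% = growth of cultures given vehicle only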; details: S. cerevisiae sgs1 mgt1 strain, active compounds read high; at 50.0 µM unless noted
How it was run: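 Test agents were incubated with a DNA-repair-mutant yeast strain. Growth was then read and compared against vehicle-treated controls.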

[4] = NCI Yeast Anticancer Drug Screen. Data for the cln2 rad14 strain (AID 165);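 also: 0% = growth equal to vehicle treated cultures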; details: S. cerevisiae cln2 rad14 strain, active compounds read high; at 50.0 µM unless noted
How it was run: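 Compounds are applied to the cln2 rad14 yeast strain, and growth is then compared with that of vehicle-treated cultures to give inhibition.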

[5] = NCI Yeast Anticancer Drug Screen. Data for the bub3 strain (AID 167); details: S. cerevisiae bub3 mutant strain, active compounds read high; at 50.0 µM unless noted
How it was run: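 Compounds were applied to a genetically altered yeast strain carrying a cell-cycle control defect. Growth inhibition was scored against vehicle-treated controls.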

[6] = NCI Yeast Anticancer Drug Screen. Data for the mlh1 rad18 strain (AID 175); details: S. cerevisiae mlh1 rad18 strain growth inhibition, active compounds read high; at 50.0 µM unless noted
How it was run: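 Read-out is yeast growth inhibition, calculated against vehicle-only controls. The compound was applied to a strain engineered with DNA damage repair alterations.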

Measured: growth inhibition

CC(=O)C12C[C@](C#N)(N3CCCCCC3)C1C=Cc1ccccc12 (some centres undefined)
inactive: [1] -56% | [2] -29.6% | [3] -46.1% | [4] -51.5% | [5] -21.5% | [6] -56.4%

CCOC(=O)CC1(N)CC2c3ccccc3OC(=O)C2C(=O)N1 (centres undefined)
inactive: [1] 10.6% | [2] 15.1% | [3] 6.15% | [4] 0.45% | [5] -2.8% | [6] -33.6%

CC(=O)CC(C[N+](=O)[O-])c1ccccc1 (centres undefined)
inactive: [1] -4.7% | [2] -0.8% | [3] -4.65% | [4] -28.5% | [5] -21.6% | [6] -6.9%

CC1(C)OC(CCl)C2OC(C)(C)OC(CCl)C2O1 (centres undefined)
inactive: [1] 11.1% | [2] 9.3% | [3] -7.35% | [4] 3.85% | [5] -4.95% | [6] 2.75%

Nc1c(Br)cc(Br)cc1C(=O)O
inactive: [1] 23.9% | [2] -14.1% | [3] 42.2% | [4] 17.1% | [5] -6.95% | [6] 5.7%

O=C1CN(C2OC(CO)C(O)C2O)C(=O)NC1=O (centres undefined)
inactive: [1] 41.8% | [2] 14.2% | [3] 55.2% | [4] -11.2% | [5] 9.15% | [6] 24.4%

COC(=O)c1cc(Br)cc(Br)c1N
inactive: [1] 26.1% | [2] -12.9% | [3] 0.3% | [4] -35.1% | [5] 3.6% | [6] 32.4%

COc1ccc2nc3cc(Cl)ccc3c(Nc3ccccc3-c3ccccc3Nc3c4ccc(Cl)cc4nc4ccc(OC)cc34)c2c1
inactive: [1] 6.85% | [2] -8.75% | [3] -18.1% | [4] 17.5% | [5] 2.1% | [6] -27.8%

CCCC(=O)CC(=O)Nc1ccccc1
inactive: [1] 2.9% | [2] -6.3% | [3] -14.9% | [4] -23.9% | [5] -17.6% | [6] 11.2%

O=C1CN2CCC1C/C2=C\c1ccnc2c(Cl)cc(Cl)cc12 (centres undefined)
inactive: [1] 7.75% | [2] -7.55% | [3] -0.9% | [4] -3.4% | [5] -12% | [6] 19.2%

Cc1cc2c(C(C)C)c(O)c(O)c(C=NC(C)c3ccccc3)c2c(O)c1-c1c(C)cc2c(C(C)C)c(O)c(O)c(C=NC(C)c3ccccc3)c2c1O (centres undefined)
inactive: [1] 18.2% | [2] 7.35% | [3] 15.3% | [4] 11.9% | [5] 30.9% | [6] 7.95%

COc1ccc(/C=C2\N=C(N3CCCC(CO)C3)NC2=O)cc1 (centres undefined)
inactive: [1] -35.1% | [2] -2.4% | [3] 8.3% | [4] 1.9% | [5] -3.85% | [6] -34%

C=CCn1c(=O)c2ccccc2[n+]2c(C)c(C(=O)OCC)sc12
inactive: [1] -26.9% | [2] -16.2% | [3] -2.65% | [4] -14.5% | [5] 2.45% | [6] -19.6%

CN(Cc1cnc2nc(N)nc(N)c2n1)c1ccc(C(=O)NC(CCC(=O)OCc2c(Cl)cccc2Cl)C(=O)OCc2c(Cl)cccc2Cl)cc1 (centres undefined)
inactive: [1] 17.1% | [2] 9.2% | [3] 28.5% | [4] 36.2% | [5] 22.1% | [6] 24.5%

COc1ccc(-c2oc(=O)c3ccccc3c2-c2ccccc2)cc1
inactive: [1] 7.25% | [2] 4.65% | [3] 5.35% | [4] 9.4% | [5] 2.6% | [6] 6.4%

N#CCN(CC#N)C1CC=CCC1N(CC#N)CC#N (centres undefined)
inactive: [1] -26.2% | [2] 1% | [3] -30.2% | [4] -20.8% | [5] -21% | [6] -38.1%

Cc1ccc(S(=O)(=O)N/N=C(\c2nc3ccc(Cl)cc3[nH]c2=O)C(O)c2cccc([N+](=O)[O-])c2)cc1 (centres undefined)
inactive: [1] -1.5% | [2] -24% | [3] -9.35% | [4] 11.7% | [5] -22.6% | [6] -0.5%

O=C(Cc1nc2ccccc2o1)C(=O)Nc1ccccc1C(F)(F)F
inactive: [1] -16.5% | [2] -4.9% | [3] -2.8% | [4] 7.2% | [5] 2.75% | [6] 17.6%

COc1ccc2nc3cc(Cl)ccc3c(SCC(=O)Nc3ccccc3-c3ccccc3NC(=O)CSc3c4ccc(Cl)cc4nc4ccc(OC)cc34)c2c1
inactive: [1] -0.1% | [2] -2.9% | [3] -3.05% | [4] 22.9% | [5] 2.5% | [6] 7.8%
